Measurements from the supplement of paper PMC11417369.
± gives the standard deviation of the averaged measurements. Over roughly 25,000 sequences, “ln(normalized median fluorescence intensity)” has its median near 8.9; the highest 2% begin near 10. Only a selection was taken, and the highest values are over-represented in it overall.

What follows are sequences tested on PfAP2-LT AP2 domain (GST-tagged) (assay: gcPBM binding intensity (ln(normalized median fluorescence intensity)); higher = stronger DNA binding).
Procedure, shortened: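 GST-tagged P. falciparum DNA-binding domains produced in E. coli were incubated for 1 h on an Agilent 4 × 180k array of primer-extended double-stranded 36-bp intergenic genomic probes with negative controls. Binding intensity is the highest Masliner-normalised natural-log median intensity across replicate spots of either probe orientation, with bound protein detected by Alexa488 anti-GST antibody at 488 nm.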

| Sequence | gcPBM binding intensity (ln) |
| --- | --- |
| TACAGATAAAAGTACACACACACACCGATATATATA [CACACA_site4675] | 10.12 ± 0.099 |
| CTTATGTTTTTTAAGTGTACATATTATACGTATTAT [XGTACX_site1176] | 9.02 ± 0.42 |
| AAACAAAAAATATATACACACTAAACATAAAAAAAA [CACACA_site4185] | 9.02 ± 0.46 |
| ATGAGTGCACAAATATATATATATATATATATATAT [CACACA_negctrl_site404] | 10.2 ± 0.26 |
| TATATATATATGTGCACACCAATTGTATGTAATATA [CACACA_site3889] | 9.32 ± 0.2 |
| AAGTAAAAAAATAGCACACACACAAAAACACCCACA [CACACA_site1291] | 9.92 ± 0.16 |
| AAAATTATATGTAATTGTACGGAATTATATACGCAA [XGTACX_site2048] | 8.72 ± 0.41 |
| AGATATAAGAAAAGCACACACACACTAGAAAAAAAA [CACACA_site5559] | 9.92 ± 0.33 |
| AAAATCACAAAACACACACACACAAAAAAAAAAAAA [CACACA_site1443] | 9.49 ± 0.53 |
| TATAAAAAATAAAATACACACACATATATATATATA [CACACA_site8365] | 9.74 ± 0.28 |
| TATATATATATATATGTGCGCATTACTTTAAGAATA | 9.6 ± 0.25 |
| TTAATTAAGAAACACACACACATATATATATATATT [CACACA_site2290] | 9.79 ± 0.12 |
| AAAAAAAATAGACACACACACATACACATAAATATA [CACACA_site7742] | 9.82 ± 0.38 |
| CAAAAATAAACTATAGTACACACTTATTATTATGAA [CACACA_site2702] | 8.8 ± 0.49 |
| TATTAAGAAGAAAATTCACACATTTGTACCTCTCTT [CACACA_site4822] | 8.86 ± 0.47 |
| TATAAATAAAGACACACACACATATAAATAAATATA [CACACA_site7155] | 9.68 ± 0.26 |
| TAACACATAAATAAATATATACATATATATAAAATA [CACACA_negctrl_site375] | 8.81 ± 0.46 |
| CGTGGGAGCGGACACACACACACACCCATATATATA [CACACA_site4340] | 9.86 ± 0.41 |
| CATACACAAGAAAATTCACACACACCCATATATATA [CACACA_site9288] | 9.87 ± 0.23 |
| GGCAAATTTATTATACCCACATACATACATACATAC [XGTACX_negctrl_site186] | 9.01 ± 0.32 |
| TTTGCCCAAAAAGGTACACACCACAATGTACATAAA [CACACA_site4599] | 8.85 ± 0.49 |
| TAGTATAATATGAACACACACACACGCACAAAAAAA [CACACA_site7035] | 9.94 ± 0.27 |
| TTATTATTCCCTCATTTTGTTACCATTATTTCAATT [CACACA_negctrl_site1023] | 8.88 ± 0.54 |

| Sequence | gcPBM binding intensity (ln) |
| --- | --- |
| AAAACAAAAGAATTCACACATATATATATATATATA [CACACA_site4777] | 10.1 ± 0.16 |
| AAACAAAAAAATTGAAATAAAATGAAGTAAATGAAC [TGCATGCA_negctrl_site129] | 8.9 ± 0.66 |
| GATAAATCATATATAACACACATATGAATATTACAA [CACACA_site1321] | 8.98 ± 0.35 |
| GATGCACTTTAAAAATGTACTTATACCTTTAATTGT [XGTACX_site6395] | 8.76 ± 0.41 |
| ATAAAGCACACCGACACACACATATATATATATATA [CACACA_site1047] | 10.54 ± 0.099 |
| TATACACCCTAAAATACACACACACCCACCCATATA [CACACA_site9380] | 10.06 ± 0.078 |
| ACATATATATAATATATATTTTTCGTGTGGTGTCAC [CACACA_negctrl_site543] | 8.84 ± 0.42 |
| TTATTTTCTTTTTCTTGTACACACATAATATGGATG [XGTACX_site1481] | 9.17 ± 0.54 |
| ACATTCTATACATACACACCCACACCCAAAAAAAAA [CACACA_site863] | 9.59 ± 0.042 |
| TATATATATATATATATATATATATATATATGTATA [TGCATGCA_negctrl_site17] | 9.8 ± 0.38 |
| AGATAGATACATACACGTACATATATATATACACAT [XGTACX_site4755] | 9.18 ± 0.35 |
| CGCCCACAGATATATACACACATATATAAATAAATA [CACACA_site6877] | 9.04 ± 0.33 |
| TAAAAGTAAAGACATGCATGCATTGGTATCTTTTAC [TGCATGCA_site665] | 8.95 ± 0.35 |
| ACATATAAATTATATACACACAATAATATATATATA [CACACA_site1384] | 9.01 ± 0.39 |
| TGTTTATTACTCAGGTGTACTCAATTTTTTTTTTTT [XGTACX_site3470] | 8.72 ± 0.47 |
| TTAATAACAAAATAAACACACATATATAAATCCACA [CACACA_site1590] | 9.09 ± 0.38 |
| TTTTATAGAGTGTATACATGCAATACCACATAAAAT [TGCATGCA_site476] | 8.79 ± 0.43 |
| CAAACCCACCAACACACACACACAAAAATGATTAAA [CACACA_site2432] | 9.88 ± 0.3 |
| CATACACAGAAACACACACACATATATATATATATA [CACACA_site4519] | 10.2 ± 0.3 |
| CACAGACACGGACACACACACACACCCATATATATA [CACACA_site4354] | 10.1 ± 0.32 |
| AAAGAAAGAAGACACACACACATATATAAATATCAA [CACACA_site7715] | 9.88 ± 0.23 |
| ATATAATAAATATGTTGTACTATAAAAAATAGCCAT [XGTACX_site4710] | 8.78 ± 0.33 |
| TATATATAATATATATATATGGAAATTCTTTTAAAT [XGTACX_negctrl_site50] | 8.41 ± 0.38 |

| Sequence | gcPBM binding intensity (ln) |
| --- | --- |
| TTTTCTATATAGTGTTGTACATTATTGTGTAAAAAT [XGTACX_site3223] | 8.7 ± 0.46 |
| TATATATGTTCAATATGTACATATATATAAGTGTAT [XGTACX_site5157] | 8.79 ± 0.41 |
| TATATACATATATACACACACATATATATATATATA [CACACA_site2805] | 9.905 ± 0.0071 |
| AAAAAATAAATAAATAGTACTTTAAAAGAAAAAAAA [XGTACX_site5051] | 8.55 ± 0.51 |
| CGTATTTATATAATTACACACCATATTATAATTATT [CACACA_site3760] | 8.84 ± 0.44 |
| ATGTTCTTTAAAACCACACACCCCCCAACCCCCCTC [CACACA_site2373] | 10.1 ± 0.13 |
| AGTCTTTTACATTGCACACACATTTCTTTCCTTTTG [CACACA_site2988] | 9.61 ± 0.36 |
| TAAAATATAGAAAATTTTATTAAATATAAAAAAATA [CACACA_negctrl_site1441] | 8.28 ± 0.47 |
| TAAACATACAGATACACACACACACCCACAGAGACA [CACACA_site4429] | 10.15 ± 0.028 |
| ATAAAATGAACAAACACACACACATATATTTATATA [CACACA_site7181] | 9.84 ± 0.16 |
| CACAAGAAAGTTCACACACACACATATATATATATA [CACACA_site6009] | 9.93 ± 0.62 |
| GTTTGATTAAACTTGACACACATATATATAAATATA [CACACA_site1784] | 8.71 ± 0.44 |
| TTTATTTTATCATTTGCACACGCACGCCCACATAAA [CACACA_site353] | 9.39 ± 0.42 |
| GTTATTGAAAAAATAGTGCAATATAACAAAGTAAAA | 8.85 ± 0.48 |
| GAATAATATGGACATACACACATATACATACATATA [CACACA_site2114] | 9.27 ± 0.39 |
| TACATAAAATATATCACACATATAATATATATATAT [CACACA_site5834] | 8.86 ± 0.35 |
| TTAATGTAGAGAAAATGTACATTTTATTAAAACAAT [XGTACX_site6376] | 8.76 ± 0.47 |
| TAATATGCATAAAATTGTACAAACTTACATATAATA [XGTACX_site2752] | 8.92 ± 0.45 |
| AAAAAAAACGCACATACACACACACCCATATATATA [CACACA_site9118] | 10.13 ± 0.028 |
| CATATACATCCACATACACACATACACCCATACACA [CACACA_site5038] | 9.66 ± 0.28 |
| TATATATATATATATACACACACACTAATAAAAAAA [CACACA_site8426] | 9.65 ± 0.057 |
| ATAATTAACAAATACACACACACACGCCCACAAAAA [CACACA_site6389] | 10 ± 0.11 |
| CAACAAAATAAACACACACACACAAACACAAAAAAA [CACACA_site5806] | 10.2 ± 0.27 |

| Sequence | gcPBM binding intensity (ln) |
| --- | --- |
| TACACCCACCAACACACACACACACCCAAAAAAAAA [CACACA_site498] | 10.1 ± 0.14 |
| CATATATACTCATACACACACACACCGACACAGACA [CACACA_site5026] | 9.84 ± 0.17 |
| ATAAAGCACACCGACACACACATATTTATATTTATA [CACACA_site6620] | 9.68 ± 0.43 |
| TGTAAGTTGATATAATGTACATGTTTGATTTTTTTT [XGTACX_site7687] | 8.71 ± 0.47 |
| AGCACAAGCACAAGCACACATTTATATATAAATACA [CACACA_site4642] | 9.1 ± 0.47 |
| ATAAATTAACATTAAAGTACATTTTAATAAATATTA [XGTACX_site3647] | 8.31 ± 0.52 |
| TAGTATAATATGAACACACACACACCGACAAAAAAA [CACACA_site5151] | 9.96 ± 0.2 |
| TTTCCCATAGGAAAAACACACATATATTATATATAA [CACACA_site1981] | 8.57 ± 0.4 |
| ATACAACATATATATACACACATATAATAATAATAA [CACACA_site3367] | 9.26 ± 0.38 |
| TCAAAGCACACATACACACACATATAGATTTATATA [CACACA_site6272] | 9.73 ± 0.16 |
| ATGAACAAGGGGCACACACACATTATGACTAATTTA [CACACA_site3204] | 9.6 ± 0.45 |
| ATTCTTTACTCATAAAATTATATTATATAAACTTTT [XGTACX_negctrl_site554] | 8.45 ± 0.52 |
| GTATAATATGAACACACACACACACGCAAAAAAAAA [CACACA_site7036] | 10.19 ± 0.064 |
| TAAATAAATTTATACACACACACACGGATATAAATA [CACACA_site6532] | 9.82 ± 0.071 |
| GAATACACCACGCACACACACTTGAGAAAAAATAAA [CACACA_site7747] | 9.66 ± 0.47 |
| AAAATAAGCGTGAAACGTACATATTACATTATTATA [XGTACX_site8914] | 8.78 ± 0.56 |
| ATTATAGACACGCGCACACACAACAAAAAAAAAAAA [CACACA_site9180] | 9.73 ± 0.61 |
| TGATAATAAGCATACACACACACACTAGAAAAAAAA [CACACA_site4558] | 10.1 ± 0.38 |
| ATGGTTTTTATTTTATGTACTTACTAAAATGAATAA [XGTACX_site4317] | 8.52 ± 0.37 |
| ATATATATATATATATGTACATATGTCAACTGTCTA [XGTACX_site8636] | 10.1 ± 0.43 |
| ATACGAAGTACGTACACACACTTATATGTTACTAAA [CACACA_site7812] | 9.26 ± 0.33 |
